Source: PubChem (National Center for Advancing Translational Sciences (NCATS))
This is a sample that favours compounds with a hit; in the whole collection about 17% have one here.
ATXN2 expr inh: ATXN2 expression inhibition | Potency, µM (titrated, usually from 57 µM), without a hit: at the top dose activity change, negative = inhibition, actives largely listed as inhibitors | AID 1745845 | HEK-293 ATXN2-luciferase reporter, luminescence, 24 h | actives 0.72% (n = 360,000); further: on the % scale 0 is the no-effect control and ±100 the full control effect; nearly all actives have a fitted effect of over 55% in size
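ATXN2-luciferase reporter cells (luciferase flanked by upstream and downstream ATXN2 gene portions) were treated 24 h at 37 °C with compounds at up to 57 uM. SteadyGlo luminescence gave expression; GF-AFC fluorescence gave viability.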
ATXN viability: reduces viability in counter-screen for ATXN expression inhibitors; S2 cells (HEK-293 line with an ATXN2-luciferase reporter) viability, CellTiter-Fluor protease fluorescence, 24 h; Potency, µM (top dose mostly 56.7 µM), most hits filed as cytotoxic; actives 0.49% (n = 400,000); further: nearly all actives have a fitted effect of over 40% in size
TGFb inhibitor: blocks TGF-b signaling. HepG2 CAGA-GFP TGF-b/SMAD3 reporter, GFP fluorescence, 18 h; TGF-beta stimulated, 500 pg/mL final. Potency, µM (titrated, usually from 46.1 µM), inactives show at the highest dose activity, negative = inhibition, most hits filed as inhibitors. actives 1.2% (n = 410,000). AID 588855; further: on the % scale 0 is the no-effect control and ±100 the full control effect; nearly all actives have a fitted effect of over 65% in size
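Per well, imaged GFP fluorescence of HEPG2 CAGA-GFP cells gives the signal; cells get compound, then TGF-beta (500 pg/mL final), 18 h at 37 degrees C; %Activity versus -TGF-beta and +DMSO controls.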
TDP1 cell CPT: growth inhibition of DT40 Tdp1-/-;hTDP1 cells with camptothecin (screen for TDP1 inhibitors); chicken DT40 Tdp1-/-;hTDP1 cells + 20 nM CPT, ATP luminescence, 48 h; Potency, µM (series often up to 46.2 µM), without a hit: at the highest dose activity change, negative = growth inhibition, usual class: inhibitors; actives 12% (n = 420,000); AID 686979; further: on the % scale 0 is the no-effect control and ±100 the full control effect; nearly all actives have a fitted effect of over 55% in size
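Cell growth measured by CellTiter-Glo luminescence after a minimum 48 h, 37 C compound exposure with 20 nM CPT in Tdp1-knockout DT40 cells stably expressing hTDP1, seeded 400/well; qHTS titration format.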
HepG2 viability: kills HepG2 cells in TGF-b inhibitor counter-screen | HepG2 CAGA-GFP viability, ATP luminescence, 18 h | Potency, µM (highest dose often 46.1 µM), without a hit: at the top dose activity change, negative = cytotoxicity, usual class: cytotoxic | actives 0.76% (n = 410,000)
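CellTiter-Glo luminescence gave cytotoxicity after 18 hours at 37 degrees C. The cells were HepG2 CAGA-GFP in 1% FBS DMEM, stimulated with 500 pg/mL TGF-beta after compound addition. %Activity was normalised to no-cell wells (complete cell-killing) and DMSO (no toxicity), and curves were fitted and classified.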
DT40 TDP1 no CPT: qHTS for Inhibitors of human tyrosyl-DNA phosphodiesterase 1 (TDP1): qHTS in cells in absence of CPT | DT40 Tdp1-/- hTDP1 cells, no CPT, ATP luminescence, 48 h | actives 15% (n = 420,000) | Potency, µM (highest dose often 46.2 µM), for the others: at the highest dose activity change, negative = growth inhibition, hits mostly inhibitors; further: on the % scale 0 is the no-effect control and ±100 the full control effect; nearly all actives have a fitted effect of over 55% in size
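No-CPT arm: Tdp1-/-;hTDP1 DT40 cells (400/well) plus compounds, incubated ≥48 hr at 37 °C. Readout CellTiter-Glo luminescence.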
Starred values were filed as active, the others as inactive; i = inactive; ? = inconclusive; / = not tested or not shown; ! = not active in a repeat; [ ] = another dose, or the depositor's remark. The call rests on the fitted dose curve; in most records, active means well fitted curve in the direction sought with a large enough effect; inconclusive means small, poorly fitted or top-dose-only effect, or another doubt; inactive means no such curve, though single readings can be large; an effect the other way counts as inactive or inconclusive. Potency means the concentration at half of the fitted maximal effect.

SMILES | ATXN2 expr inh | ATXN viability | TGFb inhibitor | TDP1 cell CPT | HepG2 viability | DT40 TDP1 no CPT
O=C(c1cccc(F)c1)N1CCC2(CCCN(Cc3ccccc3)C2)CC1 | / | / | / | 12% | / | -28%
FC(F)(F)Oc1ccccc1C(c1nnnn1-c1ccc2c(c1)OCCO2)N1CCN(C/C=C/c2ccccc2)CC1 (centres undefined) | -2% | ? | ? | ? | -6% | 15µM*
Cc1ccc2cc(C#N)c(NCCNC(=O)C3CC3)nc2c1C | -13% | i | -16% | 15µM* | -12% | 7.3µM*
CN(Cc1c(F)cccc1Cl)C(=O)c1cnc2ccccc2n1 | 27% | i | -3% | ? | 3% | ?
CCn1c([N+](=O)[O-])nc2c1c(=O)[nH]c(=O)n2C | / | / | 10µM* | 2.3µM* | -126% | 1.8µM*
CC(C)(C)c1ccc(-c2cc(-c3ccccc3O)[nH]n2)cc1 | 107% | ? | 18µM* | ? | -59% | ?
CN[C@H]1C[C@H]2c3[nH]c4ccc(-c5ccc(OC)cc5)cc4c3CCN2C(=O)[C@H]1[C@H](C)O | 18µM* | ? | 16µM* | 2.6µM* | 14µM* | 3.3µM*
Cc1cccc(CC(=O)N2CC(=O)Nc3ccc(Br)cc3C2c2ccc(F)cc2)c1 (centres undefined) | ? | ? | ? | ? | -22% | ?
O=C(NN=C1c2ccccc2-c2ccccc21)c1ccccc1 | -11% | i | -10% | ? | -24% | ?
COc1ccc(NC(=O)c2noc3c2CCCC3)cc1Cl | 43% | i | 12% | -22% | -14% | -1%
CCN1CCCC1CNC(=O)c1ccc2c(c1)NC(=O)/C(=C\c1ccc(C)cc1)S2 (centres undefined) | / | / | ? | ? | 16µM* | 16µM*
CC1CCN(c2nc3ccc(C(=O)NCCc4ccc(S(N)(=O)=O)cc4)cc3s2)CC1 | 44% | i | -14% | 7% | 5% | -9%
CC1C(=O)N(Cc2cn(CCC3OCCO3)nn2)CCS(=O)(=O)N1Cc1ccc(-c2ccc(Cl)cc2)cc1 (centres undefined) | ? | 32µM* | ? | 3.7µM* | -24% | 7.3µM*
COc1ccccc1NC(=O)NCCCCc1ccccc1 | 6% | i | -5% | -21% | -1% | -2%
O=C1Nc2ccccc2C(=O)N(Cc2ccccc2)C1C(=O)NC1CC1 (centres undefined) | / | / | / | 6% | / | 1%
N#Cc1c(NC(=O)COC(=O)c2ccc(S(=O)(=O)N3CCCC3)cc2)sc2c1CCCCC2 | 6% | i | 8% | -13% | 0% | 0%
CCOc1ccc2[nH]c(C)cc(=O)c2c1 | 4% | i | 0% | ? | -13% | -26%
Nc1cc(=O)[nH]c(SCC(=O)N2CCCc3ccccc32)n1 | -3% | i | -10% | -15% | -3% | 7%
CCOc1ccc(S(=O)(=O)N(CC(=O)NCCSc2ccccc2)c2ccccc2)cc1 | 5% | i | ? | 0% | -15% | -1%
C/C=C(\C)C(=O)NCCN1C2=NC[C@@H](C)N2C[C@@H]1Cc1ccc(OC)cc1 | 6% | i | 16% | -15% | 7% | -5%
Cn1cnc([N+](=O)[O-])c1S(=O)(=O)Oc1ccccc1 | ? | / | ? | 0.65µM* | -189% | 1µM*
O=C(NCC(c1ccco1)N1CCCC1)c1ccccc1F (centres undefined) | 23% | i | -11% | -3% | 20% | -2%
Cc1ccc(S(=O)(=O)N2CCC(=O)N(C(COCc3ccccc3)Cc3ccccc3)CC2)cc1 (centres undefined) | -28% | i | -16% | ? | -37% | 12µM*
Cc1cc2c(c(C)c1Cl)C(c1ccc3c(c1)OCO3)CC(O)(c1ccccc1)O2 (centres undefined) | / | / | 20µM* | / | 18µM* | /
Cc1ccc(C)c(N2CCN(C(=O)C3CCCN(S(=O)(=O)c4cccc5nonc45)C3)CC2)c1 (centres undefined) | -1% | i | -25% | 9.2µM* | -13% | 6.5µM*
SMILES | ATXN2 expr inh | ATXN viability | TGFb inhibitor | TDP1 cell CPT | HepG2 viability | DT40 TDP1 no CPT
COc1ccc(C2N=C(Nc3nc4ccccc4o3)NC3=C2C(=O)CC(C)(C)C3)cc1 (centres undefined) | / | / | 18% | 6.3µM* | 10% | 6.3µM*
CC(=O)c1c(N2CCN(C)CC2)nc(=S)n(Cc2ccccc2)c1C | 1% | i | -3% | -7% | -6% | 9%
Cc1ccc(OCCCSc2ncccn2)cc1C | 52% | i | -26% | 2% | -14% | -21%
COc1ccc(C(=O)N2CCN(c3cccc(C)c3C)CC2)cc1S(=O)(=O)NC1CC1 | -28% | i | ? | ? | -17% | 23µM*
COc1ccc(C2CC(c3ccccc3)=NN2C(=O)COC(=O)c2nc3nccc(C)n3n2)cc1 (centres undefined) | -18% | ? | 0% | 0% | -17% | 17%
Cc1nn(CCCC(=O)NCc2ccc(F)cc2)c(=O)c2c1sc1ccccc12 | / | / | 24% | -25% | 6% | -18%
CC1CC(C)CN(c2nc(N(C)c3ccccc3)nc(N)c2[N+](=O)[O-])C1 (centres undefined) | / | ? | ? | ? | -23% | 13µM*
Cc1cc(OC(C)C(=O)N(Cc2ccco2)Cc2ccco2)cc(C)c1Cl (centres undefined) | / | / | ? | 15µM* | -70% | 9.2µM*
Cc1nn(CC(=O)Nc2sc3c(c2C#N)CCC(C(C)(C)C)C3)c(C)c1[N+](=O)[O-] (centres undefined) | -9% | i | -19% | 26µM* | -18% | 18µM*
Cc1ccc(C(=O)N2CCN(c3ccc(NC(=O)COc4ccccc4C)cc3)CC2)cc1 | -34% | i | -20% | 4.1µM* | -19% | 5.2µM*
CC(C)CN1CCN(Cc2nc3ccccc3s2)CC1CCO (centres undefined) | -6%[11.3 µM] | i | -10% | -1% | 14% | -8%
C[C@@H](NC(=O)/C(C#N)=C/c1ccc(O)c(O)c1)c1ccccc1 | -17% | ? | -9% | 24µM* | -41% | 13µM*!
Cc1cccc(CCNC(=O)CCc2c(C)nc3c(-c4ccc(F)cc4)c(C)nn3c2C)c1 | -3% | i | -17% | ? | -12% | 9.2µM*
Cc1ccc(-c2nc(CSCC(=O)NCc3cccnc3)c(C)o2)cc1 | -8% | i | -17% | ? | -15% | ?
O=[N+]([O-])c1ccc2oc(C(O)c3cccc(Cl)c3)cc2c1 (centres undefined) | ? | i | ? | ? | -40% | 12µM*
